Measurements taken from the supplement of paper PMC3545927.
The list shows a part of the results. How many sequences the whole screen found active is unknown.

Molecular target: furin, P09958
Test: furin cleavage Z-score vs untreated control; higher = more cleavage, active = 3.5 or more, inactive = 1 or less, 8 variable residues between constant flanks
Outline: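 The cleavage Z-score was derived for purified furin acting on 8-mer peptides held on magnetic beads and fused to a cDNA oligonucleotide. Digests lasted 7.5, 15 or 30 min at 1:10 enzyme:substrate in 50 mM HEPES pH 7.5 with CaCl2 and NaCl. Sequencing counts of released DNA, log-transformed against furin-free reactions, were lowess-adjusted and scaled by median absolute deviation.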

furin, P09958, sequence (P09958 whole entry): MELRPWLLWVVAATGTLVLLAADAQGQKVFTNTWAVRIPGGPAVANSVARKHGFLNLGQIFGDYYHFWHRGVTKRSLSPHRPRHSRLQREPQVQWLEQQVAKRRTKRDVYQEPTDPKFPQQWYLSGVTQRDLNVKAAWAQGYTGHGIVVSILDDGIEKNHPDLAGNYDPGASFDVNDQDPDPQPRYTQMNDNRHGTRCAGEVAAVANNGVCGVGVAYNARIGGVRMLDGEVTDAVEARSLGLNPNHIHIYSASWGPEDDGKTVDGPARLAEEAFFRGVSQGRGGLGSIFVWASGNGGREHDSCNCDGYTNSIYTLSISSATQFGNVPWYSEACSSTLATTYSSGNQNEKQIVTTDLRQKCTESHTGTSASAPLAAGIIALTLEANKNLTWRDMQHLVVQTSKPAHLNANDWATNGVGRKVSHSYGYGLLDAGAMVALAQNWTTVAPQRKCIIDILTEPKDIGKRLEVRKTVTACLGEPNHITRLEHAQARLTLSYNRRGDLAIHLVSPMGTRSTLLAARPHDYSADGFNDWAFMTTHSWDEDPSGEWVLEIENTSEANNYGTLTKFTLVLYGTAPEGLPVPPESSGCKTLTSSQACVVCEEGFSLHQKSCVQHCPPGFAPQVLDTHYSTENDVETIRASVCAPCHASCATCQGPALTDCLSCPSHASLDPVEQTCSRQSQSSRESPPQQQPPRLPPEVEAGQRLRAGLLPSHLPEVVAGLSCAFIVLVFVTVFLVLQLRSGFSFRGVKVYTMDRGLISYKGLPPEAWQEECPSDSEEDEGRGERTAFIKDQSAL

| Sequence | furin cleavage Z-score (7.5 min) | furin cleavage Z-score (15 min) | furin cleavage Z-score (30 min) |
| --- | --- | --- | --- |
| CAESKRLVDTAGNASASA [FS-1880] | -0.698 (inactive) | 0.318 (inactive) | 0.434 (inactive) |
| CAEVVTSTTVAGNASASA [HC2238] | -0.88 (inactive) | -1.41 (inactive) | 0.307 (inactive) |
| CARQPRSNGDAGNASASA [FS-2292] | 0.463 (inactive) | -0.49 (inactive) | 1.56 |
| CAKVKRSQGDAGNASASA [FS-1985] | 3.98 (active) | 3.48 | 3.75 (active) |
| CALRNRLFRGAGNASASA [FS-359] | 0.887 (inactive) | 1.52 | -0.676 (inactive) |
| CAGFDRKKRGAGNASASA [FS-238] | 9.36 (active) | 9.95 (active) | 8.88 (active) |
| CAQRNLKKRGAGNASASA [FS-914] | 10.1 (active) | 13.1 (active) | 11.1 (active) |
| CALRTREKRGAGNASASA [FS-549] | 7.16 (active) | 7.31 (active) | 5.83 (active) |
| CALHKRQVGDAGNASASA [FS-1675] | -0.324 (inactive) | -0.439 (inactive) | 0.074 (inactive) |
| CATTPHSGSWAGNASASA [HC49] | -0.934 (inactive) | -0.777 (inactive) | -0.65 (inactive) |
| CAEDRDRSELAGNASASA [HC488] | 0.995 (inactive) | 1.63 | 0.694 (inactive) |
| CARTPCSAHLAGNASASA [HC2473] | 0.852 (inactive) | -0.775 (inactive) | 2.15 |
| CAITPCSAHLAGNASASA [HC2464] | -1.38 (inactive) | 0.00684 (inactive) | -0.357 (inactive) |
| CATCPCSGSWAGNASASA [HC1860] | -0.794 (inactive) | -0.696 (inactive) | -0.69 (inactive) |
| CAMTPCSGSWAGNASASA [HC1826] | -0.934 (inactive) | -2.45 (inactive) | -0.784 (inactive) |
| CAAPHREKRGAGNASASA [FS-398] | 10.8 (active) | 11.4 (active) | 9.9 (active) |
| CAARGRYSRGAGNASASA [FS-1622] | 1.05 | 0.971 (inactive) | 1.84 |
| CATFAVEKRGAGNASASA [FS-1289] | 1.19 | 0.186 (inactive) | 0.573 (inactive) |
| CAEVVWSTWVAGNASASA [HC127] | 0.227 (inactive) | 0.0628 (inactive) | -0.337 (inactive) |
| CAKQRRIVGIAGNASASA [FS-2869] | 0.0283 (inactive) | -0.751 (inactive) | 0.888 (inactive) |
| CARMCRVAGWAGNASASA [FS-2046] | 0.157 (inactive) | -0.469 (inactive) | 0.75 (inactive) |
| CARYRRCVGWAGNASASA [FS-2389] | 3.27 | 2.12 | 5.02 (active) |
| CARYRRLTGDAGNASASA [FS-1843] | -1.17 (inactive) | -0.169 (inactive) | 1.01 |

| Sequence | furin cleavage Z-score (7.5 min) | furin cleavage Z-score (15 min) | furin cleavage Z-score (30 min) |
| --- | --- | --- | --- |
| CARYRRTVGIAGNASASA [FS-2851] | 2.96 | 3.86 (active) | 6.08 (active) |
| CARYCRGVSAAGNASASA [FS-1941] | -0.864 (inactive) | -0.376 (inactive) | -0.444 (inactive) |
| CAQCTTPCSGAGNASASA [HC1962] | -0.946 (inactive) | 0.921 (inactive) | -0.234 (inactive) |
| CAYCTTPCSGAGNASASA [HC1949] | -0.657 (inactive) | -1.14 (inactive) | -0.156 (inactive) |
| CASEECSQHLAGNASASA [HC1677] | 1.1 | 1.14 | 0.289 (inactive) |
| CAVRSRMRRAAGNASASA [FS-1500] | 11 (active) | 10.2 (active) | 8.12 (active) |
| CALPSRQKKAAGNASASA [FS-1365] | 0.168 (inactive) | 0.828 (inactive) | 1.92 |
| CACSFTTLPAAGNASASA [HC499] | -0.00686 (inactive) | 0.0583 (inactive) | 0.931 (inactive) |
| CAVRSRHLRAAGNASASA [FS-632] | 9.71 (active) | 9.82 (active) | 8.62 (active) |
| CAGPLWILQAAGNASASA [HC609] | 1.21 | -0.216 (inactive) | 0.172 (inactive) |
| CAVPSRQSRAAGNASASA [FS-207] | 7.32 (active) | 8.36 (active) | 8.3 (active) |
| CAPSFRDRRAAGNASASA [FS-1244] | 9.04 (active) | 11.1 (active) | 9 (active) |
| CAMEEISQHLAGNASASA [HC5] | 1.45 | 0.702 (inactive) | -0.262 (inactive) |
| CAHLHAPTGSAGNASASA [HC774] | -0.0824 (inactive) | 0.739 (inactive) | 0.623 (inactive) |
| CAPQDVKFPGAGNASASA [HC170] | 0.0199 (inactive) | -1.23 (inactive) | 0.673 (inactive) |
| CAVEGEVQIVAGNASASA [HC688] | -0.863 (inactive) | -0.579 (inactive) | -0.88 (inactive) |
| CALHRRQKRIAGNASASA [FS-821] | 9.03 (active) | 10.1 (active) | 10.5 (active) |
| CARSLRSWLIAGNASASA [FS-1974] | 0.545 (inactive) | 0.463 (inactive) | 0.528 (inactive) |
| CAERLRQKRIAGNASASA [FS-1194] | 4.13 (active) | 5.45 (active) | 4.4 (active) |
| CASIARQKRIAGNASASA [FS-562] | 4.19 (active) | 2.74 | 5.27 (active) |
| CAMSTRKARIAGNASASA [FS-277] | 1.25 | 1.83 | -0.362 (inactive) |
| CASITRMKRIAGNASASA [FS-719] | 6.03 (active) | 8.1 (active) | 7.63 (active) |
